PubChem BioAssay (Tox21)
Values joined by “and” are separate entries in the source; they are usually repeats but may differ in a detail not shown here. Equal entries are not always repeated. The source holds several records for some structures; these can differ, active in one and inactive in another. Active and inactive are the calls of the source. Where a call stands in place of a potency, no number is given. Unless noted, the call rests on the fitted dose curve; in most records, active means well fitted curve in the direction sought with a large enough effect in the repeat runs; inconclusive means weak or mixed curves; inactive means no such curve, though single readings can be large; an effect the other way counts as inactive or inconclusive.

Key:
[1] = qHTS assay to identify small molecule antagonists of the thyroid receptor (TR) signaling pathway - cell viability counter screen (AID 743064); further: nearly all actives have a fitted effect of over 50% in size; further: potency means the concentration at half of the fitted maximal effect
Method in brief: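 Viability of T3-stimulated (1 nM final) GH3.TRE-Luc cells is measured by CellTiter-Fluor fluorescence after 23.5 h compound exposure at 37 °C plus 30 min reagent incubation.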

[2] = qHTS assay to identify small molecule antagonists of the thyroid receptor (TR) signaling pathway (AID 743065); further: nearly all actives have a fitted effect of over 55% in size; further: potency means the concentration at half of the fitted maximal effect
Method in brief: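 GH3.TRE-Luc rat pituitary cells (two TREs driving luciferase) were dosed with compound, then stimulated with 1 nM T3 (final) for 23.5 h at 37 C. ONE-Glo luminescence was the read-out, with CellTiter-Fluor fluorescence as the cytotoxicity counter-screen.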

[3] = test system: thyroid hormone receptor (rat, GH3 cells); test: qHTS assay to identify small molecule agonists of the thyroid receptor (TR) signaling pathway (AID 743066; calls by dose curve; further: potency means the concentration at half of the fitted maximal effect)
[4] = molecular target: Estrogen receptor (Homo sapiens) (UniProt P03372); test: qHTS assay to identify small molecule antagonists of the estrogen receptor alpha (ER-alpha) signaling pathway (AID 743069; active means well fitted curve in the direction sought with a large enough effect in the signal ratio in the repeat runs, not every such curve was filed as active; inconclusive means weak or mixed curves, or effect the other way; inactive means no such curve, though single readings can be large or run the other way; the % refers to the signal ratio; further: potency means the concentration at half of the fitted maximal effect)
Sequence of Estrogen receptor (Homo sapiens) (P03372 whole entry, looked up): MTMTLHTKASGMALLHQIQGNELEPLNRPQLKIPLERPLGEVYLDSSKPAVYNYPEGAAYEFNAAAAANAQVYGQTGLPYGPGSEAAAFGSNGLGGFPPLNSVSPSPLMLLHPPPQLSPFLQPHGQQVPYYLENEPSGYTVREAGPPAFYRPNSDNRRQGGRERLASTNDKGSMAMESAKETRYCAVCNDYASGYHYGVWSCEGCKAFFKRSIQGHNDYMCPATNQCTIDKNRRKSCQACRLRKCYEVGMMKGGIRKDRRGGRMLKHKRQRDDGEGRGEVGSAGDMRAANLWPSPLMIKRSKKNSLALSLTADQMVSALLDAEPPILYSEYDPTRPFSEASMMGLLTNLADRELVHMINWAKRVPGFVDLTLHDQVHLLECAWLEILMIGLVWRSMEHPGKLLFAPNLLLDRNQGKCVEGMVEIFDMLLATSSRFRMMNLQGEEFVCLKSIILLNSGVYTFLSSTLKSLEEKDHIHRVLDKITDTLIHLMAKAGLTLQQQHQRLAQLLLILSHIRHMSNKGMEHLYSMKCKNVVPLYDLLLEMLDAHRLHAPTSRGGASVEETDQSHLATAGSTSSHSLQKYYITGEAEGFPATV
Method in brief: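 Beta-lactamase FRET fluorescence is read after 2 hr at room temperature with LiveBLAzer B/G substrate. Before that, ER-alpha-bla HEK293 cells sit 4 hr after plating, then receive compound plus 17beta-estradiol and incubate 18 hr at 37C.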

[5] = qHTS assay to identify small molecule antagonists of the estrogen receptor alpha (ER-alpha) signaling pathway - cell viability counter screen (AID 743074; calls by dose curve;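 further: HEK293 cells carrying ER-alpha-UAS-bla reporter stimulated with 17beta-estradiol; nearly all actives have a fitted effect of over 45% in size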)
[6] = molecular target: Estrogen receptor (Homo sapiens) (UniProt P03372); test: qHTS assay to identify small molecule agonists of the estrogen receptor alpha (ER-alpha) signaling pathway (AID 743075; calls by dose curve;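 further: HEK293 GripTite cells with ER-alpha and UAS-driven beta-lactamase reporter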; further: potency means the concentration at half of the fitted maximal effect)
[7] = molecular target: Estrogen receptor (Homo sapiens) (UniProt P03372); test: qHTS assay to identify small molecule agonists of the estrogen receptor alpha (ER-alpha) signaling pathway using the BG1 cell line (AID 743079); further: nearly all actives have a fitted effect of over 20% in size; further: potency means the concentration at half of the fitted maximal effect
[8] = qHTS assay to identify small molecule antagonists of the estrogen receptor alpha (ER-alpha) signaling pathway using the BG1 cell line (AID 743080; calls by dose curve;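 further: BG1 cells stimulated with 17beta-estradiol alongside compound; nearly all actives have a fitted effect of over 25% in size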; further: potency means the concentration at half of the fitted maximal effect)
Method in brief: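 Readout is ONE-Glo luminescence, taken 30 min at room temperature after reagent addition, preceded by a CellTiter-Fluor viability read; BG1-Luc-4E2 cells had received compound and 17beta-estradiol for 21.5 h at 37 C.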

[9] = qHTS assay to identify small molecule antagonists of the estrogen receptor alpha (ER-alpha) signaling pathway using the BG1 cell line - cell viability counter screen (AID 743081);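 further: compound given together with 17beta-estradiol as the ER stimulus; nearly all actives have a fitted effect of over 45% in size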; further: potency means the concentration at half of the fitted maximal effect
[10] = molecular target: Aromatase (Homo sapiens) (UniProt P11511); test: qHTS assay to identify aromatase inhibitors (AID 743083); further: nearly all actives have a fitted effect of over 55% in size; further: potency means the concentration at half of the fitted maximal effect
Sequence of Aromatase (Homo sapiens) (P11511 whole entry, looked up): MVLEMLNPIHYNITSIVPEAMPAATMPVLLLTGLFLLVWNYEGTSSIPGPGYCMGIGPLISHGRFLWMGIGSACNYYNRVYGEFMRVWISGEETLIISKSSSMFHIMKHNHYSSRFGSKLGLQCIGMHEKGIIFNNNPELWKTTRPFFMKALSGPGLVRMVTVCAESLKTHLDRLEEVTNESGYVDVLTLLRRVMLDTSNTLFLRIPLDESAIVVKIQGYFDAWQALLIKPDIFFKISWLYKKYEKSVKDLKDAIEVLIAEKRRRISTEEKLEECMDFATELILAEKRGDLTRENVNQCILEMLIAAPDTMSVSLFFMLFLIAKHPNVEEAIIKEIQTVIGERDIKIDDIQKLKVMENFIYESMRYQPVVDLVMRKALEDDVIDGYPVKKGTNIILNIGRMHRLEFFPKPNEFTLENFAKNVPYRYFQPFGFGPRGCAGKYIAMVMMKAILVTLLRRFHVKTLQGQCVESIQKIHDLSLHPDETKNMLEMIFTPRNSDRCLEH

Compound | Potency [1] | Potency [2] | Potency [3] | Potency [4] | Potency [5] | Potency [6] | Potency [7] | Potency [8] | Potency [9] | Potency [10]
CN(C)C | inactive | inactive | inactive | inactive | inactive | inactive | inactive | inactive | inactive | inactive
CCC(Cc1c(I)cc(I)c(N)c1I)C(=O)O (configuration not stated) | inactive | inactive | inactive | inactive and 47.5 µM [inconclusive] (active) | inactive | 8.11 µM [inconclusive] (active) and 5.32 µM [activator] (active) | inactive | inactive | inactive | inactive
CCCCCC=O | inactive | inactive | inactive | inactive | inactive | inactive | inactive | inactive | inactive | –
O=C(O)CCCC(=O)O | inactive | inactive | inactive | inactive | – | inactive | inactive | inactive | inactive | inactive
CCCCCCC(C)O (configuration not stated) | inactive | inactive | 55.6 µM (active) and inactive | inactive | inactive | inactive | inactive | inactive | inactive | inactive
Nc1cc([N+](=O)[O-])ccc1C(=O)O | inactive | inactive | inactive | inactive | – | inactive | inactive and 77 µM (active) | inactive | inactive | inactive
CC(=O)O[C@]1(C(C)=O)CC[C@H]2[C@@H]3C=C(Cl)C4=CC(=O)CC[C@]4(C)[C@H]3CC[C@@]21C | inactive | 26.6 µM (active) and 54.4 µM (active) | inactive | – | inactive | inactive | – | – | inactive | inactive
FC(F)(F)C(Cl)Br (configuration not stated) | inactive | inactive | inactive | inactive | inactive | inactive | inactive | inactive | inactive | inactive
CC1(C)C(C=C(Cl)Cl)C1C(=O)OCc1cccc(Oc2ccccc2)c1 (configuration not stated) | inactive | inactive | inactive | inactive | inactive | inactive | inactive | inactive | inactive | inactive
O=C(O)COCCN1CCN(C(c2ccccc2)c2ccc(Cl)cc2)CC1 (configuration not stated) | inactive | inactive | inactive | inactive | inactive | inactive | inactive | inactive | inactive | –
CCCCCCCCCCCCCO | inactive | inactive | inactive | inactive | inactive | inactive | inactive | inactive | inactive | inactive
COC(=O)C(C)Oc1ccc(Oc2ncc(C(F)(F)F)cc2Cl)cc1 (configuration not stated) | inactive | inactive | inactive | – | inactive | inactive | – | inactive | inactive | inactive
[O-]/[N+](=N\O)c1ccccc1 | inactive | inactive | inactive | inactive | – | inactive and 55 µM [activator] (active) | 61.1 µM (active) | – | inactive | inactive
ClC/C=C/CCl | inactive | inactive | inactive | inactive | inactive | inactive | inactive | inactive | inactive | inactive
Nc1cc(Cl)c(N)c(Cl)c1 | inactive | inactive | inactive | inactive | inactive | inactive | inactive | 34.1 µM (active) and inactive | inactive | inactive
CC(C)(C)c1cccc(C(C)(C)C)c1O | inactive | inactive | inactive | inactive | inactive | inactive | inactive | inactive | inactive | inactive
C=C1C[C@H]2[C@@H]3C=C(C)C4=CC(=O)CC[C@]4(C)[C@H]3CC[C@]2(C)[C@@]1(OC(C)=O)C(C)=O | inactive | 23.7 µM (active) and 15.7 µM (active) | inactive | inactive | inactive | – | inactive | inactive | inactive | inactive
CNC[C@H](O)c1ccc(O)c(O)c1 | inactive | inactive | inactive | inactive | inactive | inactive | inactive | inactive | inactive | inactive
c1ccc2cc3ccccc3cc2c1 | inactive | inactive | inactive | – | inactive | inactive | – | – | inactive | inactive
Cc1ccc([N+](=O)[O-])c(C)c1 | inactive | inactive | inactive | inactive | inactive | inactive | inactive and 68.6 µM (active) | inactive | inactive | inactive
CC(=O)OC(C)C | inactive | inactive | inactive | inactive | inactive | inactive | – | inactive | inactive | inactive
CCCCCCCC/C=C\CCCCCCCC(=O)O | inactive | inactive | inactive | inactive | inactive | inactive | inactive | inactive | inactive | inactive

Compound | Potency [1] | Potency [2] | Potency [3] | Potency [4] | Potency [5] | Potency [6] | Potency [7] | Potency [8] | Potency [9] | Potency [10]
COC(=O)CC(=O)OC | inactive | inactive | inactive | inactive | inactive | inactive | inactive | inactive | inactive | inactive
NCCS(=O)(=O)O | inactive and 28.4 µM (active) | inactive | inactive | inactive | inactive | inactive | inactive | inactive | inactive | inactive
CC(=O)O[C@]1(C(C)=O)CC[C@H]2[C@@H]3C=C(C)C4=CC(=O)CC[C@]4(C)[C@H]3CC[C@@]21C | inactive | 27.3 µM (active) | inactive | – | inactive | inactive | inactive | inactive | inactive | inactive
c1ccc2c(c1)[nH]c1ccccc12 | inactive | inactive | inactive | inactive | inactive | inactive | inactive | inactive | inactive | inactive
Brc1nc2ccccc2s1 | inactive | inactive | inactive | inactive | – | inactive | inactive | inactive | inactive | inactive
CC1(C)O[C@@H]2C[C@H]3[C@@H]4C[C@H](F)C5=CC(=O)C=C[C@]5(C)[C@@]4(F)[C@@H](O)C[C@]3(C)[C@]2(C(=O)CO)O1 | inactive | inactive | inactive | inactive | inactive | inactive | inactive | inactive | inactive | inactive
Cc1ccc(C(C)(C)C)cc1 | inactive | inactive | inactive | inactive | inactive | inactive | inactive | inactive | inactive | inactive
CCc1cccc2c3c([nH]c12)C(CC)(CC(=O)O)OCC3 (configuration not stated) | inactive | inactive | inactive | inactive | inactive | inactive | inactive | inactive | inactive | inactive
CCC/C=C/C=O | inactive | inactive | inactive | inactive | inactive | inactive | inactive | inactive | inactive | inactive
CC(=O)[C@@]1(O)CC[C@H]2[C@@H]3C[C@H](C)C4=CC(=O)C=C[C@]4(C)[C@@]3(F)[C@@H](O)C[C@@]21C | inactive | inactive | inactive | inactive | inactive | inactive | inactive | – | inactive | inactive
CC(=O)Oc1ccc(C(c2ccc(OC(C)=O)cc2)c2ccccn2)cc1 | inactive | inactive | inactive | 19 µM [inconclusive] (active) and 24.4 µM [inconclusive] (active) | inactive | 3.01 µM [activator] (active) | – | – | 2.11 µM (active) and 1.92 µM (active) | inactive
O=C(O)c1cc(=O)[nH]c(=O)[nH]1 | inactive | inactive | inactive | inactive | inactive | inactive | inactive | inactive | inactive | inactive
O=Cc1ccccc1C=O | 10.6 µM (active) and 2.43 µM (active) | 9.44 µM (active) and 2.17 µM (active) | inactive | inactive | inactive | 23.9 µM [activator] (active) and inactive | 21.1 µM (active) and 30.6 µM (active) | – | inactive | inactive and 8.63 µM (active)
Cc1ccc(N)c([N+](=O)[O-])c1 | inactive | inactive | inactive | inactive | inactive | inactive | 38.1 µM (active) and inactive | inactive | inactive | inactive
C1CN(SSN2CCOCC2)CCO1 | 67.9 µM (active) | 60.5 µM (active) | inactive | inactive | inactive | inactive | inactive | inactive | inactive | –
Cc1ccc(S(=O)(=O)O)cc1C | inactive | inactive | inactive | inactive | inactive | inactive | inactive | inactive | inactive | inactive
C1COCCN1 | inactive | inactive | inactive | inactive | inactive | inactive | inactive | inactive | inactive | inactive
CC/C(=C(/CC)c1ccc(O)cc1)c1ccc(O)cc1 | 54 µM (active) and 54.5 µM (active) | – | – | – | inactive | – | – | – | inactive | –
CC(C)[C@@H]1CC[C@@H](C)CC1=O | inactive | – | – | – | inactive | – | – | – | inactive | inactive
CC(C)[N+](C)(CCOC(=O)C1c2ccccc2Oc2ccccc21)C(C)C | – | inactive | inactive | inactive | inactive | inactive | inactive | inactive | inactive | inactive
CN(C)/N=N/c1nc[nH]c1C(N)=O | – | inactive | inactive | inactive | inactive | inactive | inactive | inactive | inactive | inactive
